High-throughput results as filed in PubChem.
In the library only some 3.2% were active in any assay of this set; here they are far more common.
FBPA coupling cs – counter-screen for Giardia aldolase inhibitors: coupling enzyme system; AID 2472; coupling enzyme system counterscreen, AmpLite Red fluorescence; activity change, negative = inhibition, % at 58.2 µM, hits read low; 290,000 compounds, 0.67% hits; in the data active = activity change below about -30%
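Coupling enzymes only (glyceraldehyde-3-phosphate) + compound, at 57.5 uM final, 10 min RT; add substrate/coupling/AmpLite Red mix, 20 min RT; fluorescence ex 525/em 598 nm. Actives flag coupling-system interference.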
VDR inh – vitamin D3 receptor (human) inhibition; P11473; VDR-SRC2-3 peptide fluorescence polarization, 2 h; Potency, µM, without a hit: max response, negative = inhibition, hits mostly inhibitors; 400,000 compounds, 0.93% hits; AID 504847; also: potency is read from the fitted curve at half-maximal effect
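VDR–SRC2-3 interaction, FP format. Cmpds 23 nl via pintool, brief spin, 2 h ambient incubation.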
GALK inhibitor – inhibitors of human galactokinase | 270,000 compounds, 0.007% hits | P51570 | Potency, µM (top dose mostly 57.5 µM), without a hit: top-dose activity change, negative = inhibition, most hits filed as inhibitors | Purified GALK, Kinase-Glo residual ATP luminescence; also: potency is read from the fitted curve at half-maximal effect
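ATP-depletion format; final 35 uM ATP, 100 uM D-galactose, 5 nM enzyme; pH 8.0 HEPES/Mg2+ buffer; 60 min RT; luminescence read 10 min after detection reagent.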
USP2a block – blocks human ubiquitin-specific protease USP2a. 330,000 compounds, 0.01% hits. AID 463254. USP2 core, Ub-CHOP2 coupled fluorogenic reporter, 485/531. Potency, µM (highest dose often 38.3 µM), for inactives: at the highest dose activity change, negative = inhibition, hits mostly inhibitors. O75604;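 also: potency is read from the fitted curve at half-maximal effect; plate controls were DMSO wells for no effect and full inhibition by NEM control for full effect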
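Cell-free coupled assay: 10nM USP2 core preincubated 30min RT with compound in Tris-HCl pH 8.0/CaCl2/CHAPS buffer, then 25nM Ub-CHOP2 and 25nM reporter substrate; fluorescence (Ex 485/Em 531) read after 60min RT, normalized to NEM inhibition, concentration-response curves fitted.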
USP1 inh – inhibitors of human USP1/UAF1 deubiquitinase; Potency, µM (doses to about 57.1 µM), for inactives: at the highest dose activity change, negative = inhibition, actives largely listed as inhibitors; 390,000 compounds, 0.23% hits; recombinant USP1/UAF1, Ub-Rhodamine cleavage fluorescence; AID 743255; also: potency is read from the fitted curve at half-maximal effect; nearly all actives have a fitted effect of over 60% in size
Target sequence (O94782 whole entry, looked up): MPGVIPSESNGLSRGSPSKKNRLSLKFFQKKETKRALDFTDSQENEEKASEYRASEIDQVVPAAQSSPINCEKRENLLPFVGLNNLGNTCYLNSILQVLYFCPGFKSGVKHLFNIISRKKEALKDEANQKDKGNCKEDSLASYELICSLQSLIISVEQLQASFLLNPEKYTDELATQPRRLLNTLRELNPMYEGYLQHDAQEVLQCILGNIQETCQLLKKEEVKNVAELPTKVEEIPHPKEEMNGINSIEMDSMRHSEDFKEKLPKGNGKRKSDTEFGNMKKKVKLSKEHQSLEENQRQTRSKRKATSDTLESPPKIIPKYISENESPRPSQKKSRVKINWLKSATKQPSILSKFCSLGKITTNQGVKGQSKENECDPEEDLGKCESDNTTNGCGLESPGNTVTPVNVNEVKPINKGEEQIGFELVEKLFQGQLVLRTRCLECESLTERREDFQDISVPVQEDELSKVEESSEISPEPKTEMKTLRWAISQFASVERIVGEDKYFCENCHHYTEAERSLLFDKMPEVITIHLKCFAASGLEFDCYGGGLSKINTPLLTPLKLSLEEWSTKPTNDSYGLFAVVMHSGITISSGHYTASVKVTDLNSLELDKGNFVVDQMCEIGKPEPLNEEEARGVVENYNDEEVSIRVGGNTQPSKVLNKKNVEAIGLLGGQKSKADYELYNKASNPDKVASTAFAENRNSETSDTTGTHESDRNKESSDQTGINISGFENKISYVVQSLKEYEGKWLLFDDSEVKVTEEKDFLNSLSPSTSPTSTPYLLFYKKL
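1 nM enzyme complex + cpd, 15 min RT; start with Ub-Rho 150nM final; kinetic fluorescence ex 480/em 540, 6 reads q60 s. Buffer 50mM HEPES pH 7.8, 0.5mM EDTA, 0.1 mg/ml BSA, 1mM TCEP, 0.01% Tween-20.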
PLK1 PBD block – PLK1 (human) polo-box domain binding inhibition; P53350; Plk1 PBD binding of FITC phosphopeptide, fluorescence polarization; Potency, µM, for inactives: max response, negative = inhibition, most hits filed as inhibitors; 360,000 compounds, 2.8% hits; also: potency is read from the fitted curve at half-maximal effect; series mostly up to about 57 µM; nearly all actives have a fitted effect of over 65% in size
* hit, by the source's call; ? = inconclusive; nt = no result shown. Unless noted, calls follow the shape of the dose curve; as a rule, active = well fitted curve in the direction sought with a large enough effect; inconclusive = small, poorly fitted or top-dose-only effect, or another doubt; inactive = no such curve, though single readings can be large; an effect the other way counts as inactive or inconclusive. Unless noted, % is scaled to controls: 0 for no effect and ±100 for the full control effect.

SMILES | FBPA coupling cs | VDR inh | GALK inhibitor | USP2a block | USP1 inh | PLK1 PBD block
O=[N+]([O-])C(Br)(CO)CO | nt | 5.62µM* | nt | nt | nt | nt
C1=C(c2c[nH]c3ccccc23)CCNC1 | 1.0 | nt | 2.6% | 2.3% | nt | nt
Cc1cc(C)cc(-n2c(O)c(C=Nc3ccc(N4CCOCC4)cc3)c(=O)[nH]c2=S)c1 | 0.7 | -7.8% | 1.0% | 0.8% | -20.5% | -11.5%
CCN(CC)C(=O)c1ccc2c(c1)C1C(Cl)C(Sc3ccccc3[N+](=O)[O-])CC1C(C(=O)O)N2 (centres undefined) | -6.0 | 2.1% | 8.0% | 4.9% | ? | 6.7µM*
Cc1cc(OCC(=O)N2C[C@H]3C[C@@H](C2)c2cccc(=O)n2C3)c2c(C)c(C)c(=O)oc2c1 | -1.1 | -9.9% | nt | -0.2% | -26.9% | -0.2%
CCCc1[nH]nc2c1C(c1ccc(OC)c(Cn3nnc4ccccc43)c1)C(C#N)=C(N)O2 (centres undefined) | -3.1 | ? | -3.4% | nt | -19.9% | 11.9µM*
CCOC(=O)[C@]12Cc3cc(OC)ccc3[C@H]1N(C(C)C)C(=O)c1cc(OC)ccc12 | nt | nt | nt | nt | nt | 8.44µM*
COP(=S)(OC)Oc1ccc(Sc2ccc(OP(=S)(OC)OC)cc2)cc1 | nt | 50.1µM* | nt | nt | 6.8% | ?
O=c1[nH]c(=S)n(-c2ccc(F)cc2)c(O)c1/C=N/N1CCOCC1 | -3.0 | -17.6% | -0.4% | 0.1% | -20.4% | 4.7%
Cc1ccc2c(c1Cl)NC(C(=O)O)C1CC(Sc3ccccc3[N+](=O)[O-])C(Cl)C21 (centres undefined) | 3.4 | 1.3% | -1.1% | 4.4% | -22.6% | 26.7µM*
Cc1cc(OC(=O)N2CCCCC2)c(C(C)C)cc1[N+](C)(C)C | 1.6 | 4.9% | nt | nt | nt | nt
Cn1nc(-c2ccc(OCC(=O)N3CCN(Cc4ccccc4)CC3)cc2)c2ccccc2c1=O | 3.8 | -0.7% | -5.6% | -0.3% | ? | -1.7%
CCCc1[nH]nc2c1C(CCC)C(C#N)=C(N)O2 (centres undefined) | 4.6 | ? | 5.4% | -0.3% | -8.0% | -9.8%
Cc1ccccc1N1C(=O)NC(=O)/C(=C/c2ccc(N3CCOCC3)o2)C1=O | -1.4 | -3.6% | -2.6% | ? | 25.1µM* | 89.6%
CS(=O)(=O)c1ccc(C2=C(CNC(=O)c3cccs3)[C@H]3CC[C@@H](C2)N3Cc2ccco2)cc1 | nt | nt | nt | nt | 6.9% | -17.0%
Cc1ccc(CN2CCN(CC(=O)N3CCC4(CC3)OCCO4)C2=O)cc1 | 3.3 | -3.9% | 0.5% | -0.6% | -18.9% | 29.9µM*
CCOC(=O)[C@]12Cc3cc(C)ccc3[C@H]1N(C)C(=O)c1cc(OC)ccc12 | nt | nt | nt | nt | nt | 6.7µM*
Cc1ccc(N=Cc2c(O)n(-c3ccc(C)cc3)c(=O)[nH]c2=O)cc1 | nt | 6.7% | nt | nt | 1.6% | -12.3%
Cc1ccc(CN2CCSc3ccc(C(=O)N4CCC5(CC4)OCCO5)cc32)cc1 | 0.3 | -9.8% | -2.8% | 2.4% | -16.1% | -12.4%
CCN1C[C@@]2(COC)C3[C@@H](OC)[C@H]4[C@@H]1[C@@]3(C1C[C@H]3[C@H](O)C1[C@]4(O)C[C@H]3OC)[C@@H](OC)C[C@H]2O (some centres undefined) | nt | -11.7% | nt | nt | 5.6% | 5.8%
CC(=O)[C@@H]1CC[C@H]2[C@@H]3CC[C@@H]4CC(=O)CC[C@]4(C)[C@H]3CC[C@]12C | nt | 50.1µM* | nt | nt | nt | nt
O=c1[nH]c(=S)[nH]c(O)c1N=Nc1cc(S(=O)(=O)Nc2ccc(Cl)cc2)ccc1Cl | nt | 27.1% | nt | 2.9% | -21.5% | 29.9µM*
CC(C)C[C@H]1C(=O)N2CCCC2[C@]2(O)O[C@](NC(=O)[C@@H]3C=C4c5cccc6[nH]c(Br)c(c56)C[C@H]4N(C)C3)(C(C)C)C(=O)N12 (some centres undefined) | nt | 17.8µM* | nt | nt | nt | nt
CN1CCN(c2ccc(N)c(N3CCN(C)CC3)c2)CC1 | -39.4* | 7.9% | 1.1% | -2.2% | -24.7% | -1.7%
CC[C@]1(O)CC(O[C@@H]2CC(N(C)C)C(O)C(C)O2)c2c(cc3c(c2O)C(=O)c2c(O)cccc2C3=O)C1C(=O)OC (some centres undefined) | -25.4 | 31.6µM* | nt | nt | nt | nt
CCCCn1c(O)c(C(=O)/C=C/c2c[nH]c3ccccc23)c(=O)[nH]c1=O | 0.8 | 64.2% | 1.3% | -0.3% | 25.1µM* | 51.9%
Nc1ccccc1C(=O)OCC(=O)N1CCc2ccccc21 | 0.0 | -10.1% | -1.7% | 7.0% | -9.3% | 3.4%
